# Bioassay records deposited in PubChem BioAssay by The Scripps Research Institute Molecular Screening Center.
# Sampled rows, rich in hits. Any-hit rate of the full collection: about 2%.
# Fam108B counter = blocks mouse Fam108B hydrolase in RBBP9 counter-screen; inhibition, % at 9.51 µM; 0.33% of 300,000 active; recombinant Fam108B, FP-Rh probe fluorescence polarization;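 active = inhibition above the screen mean inhibition plus 3 SD, computed separately per campaign, cut at about 18% in these data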;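 note: inhibitors lower polarization as less probe binds the enzyme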
# PREPL inh = human PREPL enzyme inhibition | 0.68% of 320,000 active | recombinant PREPL, fluorescence polarization activity-based probe | inhibition, % at 5.96 µM;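 note: 0% = enzyme with DMSO and 100% = wells lacking enzyme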
# LYPLA1 inh = blocks human lysophospholipase 1, a PME1 counter-screen; O75608; recombinant LYPLA1, FP-Rh probe fluorescence polarization; inhibition, % at 5.9 µM; 0.16% of 320,000 active;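 active = inhibition above the mean of all tested compounds plus 3 SD, set per campaign, cut at about 14% in these data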;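 note: inhibitors block serine hydrolase probe labeling of LYPLA1 so polarization falls; 0% = enzyme with DMSO and 100% = wells lacking LYPLA1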
# Target sequence (O75608 whole entry, looked up): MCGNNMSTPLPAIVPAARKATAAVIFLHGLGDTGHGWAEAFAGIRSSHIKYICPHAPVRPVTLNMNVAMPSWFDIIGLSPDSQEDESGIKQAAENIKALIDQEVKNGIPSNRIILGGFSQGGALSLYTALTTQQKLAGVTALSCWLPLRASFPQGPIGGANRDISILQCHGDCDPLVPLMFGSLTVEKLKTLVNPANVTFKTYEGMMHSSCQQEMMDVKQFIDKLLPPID
# GSTO1 inh = blocks human GSTO1 in RBBP9 counter-screen | P78417 | recombinant GSTO1, activity-based probe fluorescence polarization | inhibition, % at 5.96 µM | 1.1% of 300,000 active;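 active = inhibition above the campaign mean inhibition plus 3 SD, cut at about 35% in these data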;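 note: 0% = GSTO1-1 with DMSO and 100% = wells lacking GSTO1-1 enzyme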
# LYPLA2 inh = LYPLA2 (human) inhibition in PME1 counter-screen. 0.38% of 320,000 active. inhibition, % at 5.9 µM. recombinant LYPLA2, FP-Rh probe fluorescence polarization. O95372;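 active = inhibition above the screen-wide mean plus 3 SD, limit set per campaign, cut at about 26% in these data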;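 note: 0% = LYPLA2 with DMSO and 100% = wells lacking LYPLA2 enzyme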
# PME-1 primary = blocks human protein phosphatase methylesterase 1. Q9Y570. recombinant PME-1, FP-Rh probe fluorescence polarization. inhibition, % at 5.9 µM. 0.53% of 320,000 active;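 active = inhibition above the campaign mean of all compounds plus 3 SD, cut at about 26% in these data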;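 note: competitive labeling of PME-1 active site by serine hydrolase directed probe; 0% = PME-1 with DMSO and 100% = wells lacking PME-1 enzyme; inhibitors block probe labeling so polarization falls and inhibition rises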
# Target sequence (Q9Y570 whole entry, looked up): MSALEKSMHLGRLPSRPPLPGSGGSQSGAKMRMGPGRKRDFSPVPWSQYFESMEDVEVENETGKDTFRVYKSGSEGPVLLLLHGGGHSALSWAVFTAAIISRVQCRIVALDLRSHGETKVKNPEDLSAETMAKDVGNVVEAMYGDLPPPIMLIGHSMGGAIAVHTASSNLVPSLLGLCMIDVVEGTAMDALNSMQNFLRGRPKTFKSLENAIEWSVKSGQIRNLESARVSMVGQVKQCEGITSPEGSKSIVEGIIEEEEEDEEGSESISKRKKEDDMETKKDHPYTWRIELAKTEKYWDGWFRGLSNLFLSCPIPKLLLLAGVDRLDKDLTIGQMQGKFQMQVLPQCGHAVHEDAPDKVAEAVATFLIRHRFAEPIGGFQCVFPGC
# PREPL inh cf = human PREPL inhibition, confirmation | shares compounds with PREPL inh | recombinant PREPL, fluorescence polarization activity probe | inhibition, % at 5.96 µM | 67% of 2,000 active | AID 2803;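 note: 0% = protein with DMSO and 100% = wells lacking protein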
# * hit, by the source's call; x = no result given. Cut-off read from the data, not from the text of the source, unless noted: active = inhibition above about 43%; inactive = the rest.
SMILES,Fam108B counter,PREPL inh,LYPLA1 inh,GSTO1 inh,LYPLA2 inh,PME-1 primary,PREPL inh cf
O=C(c1cc([N+](=O)[O-])ccc1Cl)N1CCN(c2ccc([N+](=O)[O-])cc2)CC1,3,65*,2,-6,12,4,58*
C[C@H](CO)N1C[C@H](C)[C@@H](CN(C)C(=O)Nc2ccc3c(c2)OCO3)Oc2ccc(NC(=O)Cn3cnnn3)cc2C1=O,x,16,x,x,x,x,x
O=C(CS(=O)(=O)c1ccccc1)N1CCc2ccccc21,-1,0,0,-1,1,4,x
Cc1ccc(C(=O)N2CCNC(=O)C2CC(=O)Nc2ccccc2)cc1 (centres undefined),0,1,-2,-2,-2,2,x
Cc1cccn2c(Nc3ccccc3)c(-c3ccccn3)nc12,8,-13,5,7,6,1,x
Cc1ccc2nc3c(cc(C(=O)NCCc4ccccc4)c(=N)n3CCCN3CCOCC3)c(=O)n2c1,4,53*,1,1,5,0,56*
COc1ccc(N2CCN(c3ccc4nnc(CCC(=O)Nc5ccc(C)cc5)n4n3)CC2)cc1,-1,59*,-1,-5,-6,0,60*
CC(C)OC(=O)c1c(N)n(CCCN2CCOCC2)c2nc3ccccc3nc12,-5,-6,1,2,-3,-5,x
COc1ccc(CCNC(=O)c2cc3c(=O)n4ccccc4nc3n(CCCN3CCOCC3)c2=N)cc1,4,58*,-4,-2,-6,2,52*
O=[N+]([O-])c1ccc2[nH]c(O)c(N=Nc3ccc(F)cc3)c2c1,-1,16,-1,-1,2,-2,x
O=c1cc(CN2CCOCC2)c2ccc(O)c(O)c2o1,-4,5,0,14,-3,-2,x
O=C1/C(=C\c2cc([N+](=O)[O-])ccc2O)SC(=S)N1Cc1ccc(Cl)cc1,-164,-77,-52,-162,-148,-340,x
Cc1ccc(OCC(=O)Nc2ccc(N3CCN(C(=O)c4ccco4)CC3)cc2)cc1,1,52*,0,-7,6,-4,43*
COc1cc2[nH]c3c(N4CCN(c5ccc(Cl)cc5)CC4)ncnc3c2cc1OC,14,95*,-26,2,-40,28*,75*
Cc1ccc(NC(=O)N2CCOCC2)c(C)c1,5,87*,-4,-3,6,1,3
COc1ccc(N2CCN(CCCNS(=O)(=O)c3c(C)noc3/C=C/N(C)C)CC2)cc1,-1,71*,1,1,4,6,28
C#CCOCCOCCOCCNc1nc(N2CCN(C(=O)CCCCCCCCCCNC(=O)[C@H](CCCCN)n3cc(CCO)nn3)CC2)nc(N2CCN(C(=O)CCCCCCCCCCNC(=O)[C@H](CCCN=C(N)N)n3cc(C[C@@H](C)CC)nn3)CC2)n1,-8,56*,-6,-1,-11,-11,57*
CCOC(=O)c1sc(N/N=C/c2cc(Br)c(O)c(OC)c2)nc1C,17,44*,6,9,9,28*,48*
COc1cc(NC(=O)CN2C(=O)NC(C)(c3ccc4ccccc4c3)C2=O)c(C)cc1[N+](=O)[O-] (centres undefined),-3,58*,-14,-13,-22,-7,42
Cc1ccc(-n2[nH]c(C)c(C=Nc3ccc4[nH]c(=O)[nH]c4c3)c2=O)cc1C,13,57*,-6,-11,-9,18,37
Cc1ccc(NC(=O)COc2ccc(N(C)C(=O)C(C)(C)C)cc2)cc1S(=O)(=O)N1CCCCC1,x,14,x,x,x,x,x
CC[C@@H](C)[C@@H]1CN([C@@H](C)CN2CCC[C@H]2CN2C(N)=NC[C@@H]2Cc2ccccc2)C(=N)N1CCc1ccc(Cl)c(Cl)c1,x,52*,x,x,x,x,41
COc1ccccc1-[n+]1c(C)cc(/C=C2\Sc3ccccc3N2C)cc1C,-3,64*,-1,6,5,-3,71*
C#CCOCCOCCOCCNc1nc(N2CCN(C(=O)CCCCCCCCCCNC(=O)[C@H](CCCCN)n3cc(C)nn3)CC2)nc(N2CCN(C(=O)CCCCCCCCCCNC(=O)[C@@H]([C@H](C)CC)n3cc(CCCCCN)nn3)CC2)n1,0,52*,-5,4,13,2,45*
COc1cc2[nH]c(=O)n(CCC(=O)NCCCN3CCN(c4ccccc4F)CC3)c(=O)c2cc1OC,-4,0,2,-5,-4,-2,x
SMILES,Fam108B counter,PREPL inh,LYPLA1 inh,GSTO1 inh,LYPLA2 inh,PME-1 primary,PREPL inh cf
COc1ccc(/C=N/N=C/c2ccc(OC)c(OC)c2)cc1OC,-1,10,-1,5,-2,-4,x
c1ccc(Nc2nc(-c3ccccc3)nc3ccccc23)cc1,-5,0,-16,-14,-20,-15,x
O=C(c1cnn2c(C(F)F)cc(-c3ccccc3)nc12)N1CCOCC1,0,61*,-2,4,0,6,4
Cn1c(=N)n(CC(=O)c2ccccc2)c2ccccc21,0,12,3,-1,2,1,x
COc1ccc(CNCCCC(=O)Nc2c(Cl)ccc(C)c2Cl)cc1OC,-1,-7,0,2,2,1,x
CN(CCC1CCOCC1)C(=O)c1cc(COc2c(F)cccc2F)on1,-4,6,1,5,-2,3,x
CS(=O)(=O)CCSc1ncccc1C(=O)NCc1cccs1,1,-6,-2,3,-4,0,x
CC(Sc1nnc(Nc2ccccc2)s1)C(=O)Nc1nc(-c2ccccc2)cs1 (centres undefined),-12,-14,-25,-1,-32,-21,x
CCN(Cc1cccc(F)c1)C(=O)c1ccc2ccccc2n1,-3,-5,1,1,-3,3,x
C/C(=N\NC(=O)c1cccc(S(=O)(=O)N2CCCC2)c1)c1cccs1,0,4,0,0,11,1,x
CCOc1ccc(C(=O)C2CCN(C(=O)c3ccccc3C(=O)O)CC2)cc1,1,-2,0,-5,0,0,x
O=C(O)c1ccc(Nc2cc(Cl)c3nonc3c2[N+](=O)[O-])cc1,6,13,1,-41,4,4,x
Cc1cc(SCC(=O)c2cccc([N+](=O)[O-])c2)nc(=O)[nH]1,10,9,-1,20,5,-1,x
C#CCOCCOCCOCCNc1nc(N2CCN(C(=O)[C@H](CCCN=C(N)N)n3cc(C(N)[C@H](C)CC)nn3)CC2)nc(N2CCN(C(=O)[C@H](CCCN=C(N)N)n3cc(C(N)[C@@H](C)CC)nn3)CC2)n1 (some centres undefined),x,44*,x,x,x,x,33
Cc1nc2cc(NC(=O)c3ccc(S(=O)(=O)N(C)c4ccccc4)cc3)ccc2o1,8,6,-8,1,-13,-12,x
C#CCOCCOCCOCCNc1nc(N2CCN(C(=O)CCCCCCCCCCNC(=O)Cn3cc(CCCCCN)nn3)CC2)nc(N2CCN(C(=O)CCCCCCCCCCNC(=O)[C@H](CO)n3cc(CCCCCN)nn3)CC2)n1,3,68*,0,0,2,3,60*
CC(C)=C1SC(N2CCN(c3ccc(Cl)cc3)CC2)=NC1=O,2,50*,0,-1,-4,3,48*
CC[C@@H](C)[C@@H]1CN([C@@H](C)CN2CCC[C@H]2CN2C(N)=NC[C@@H]2Cc2ccccc2)C(=N)N1CCCC1CCCC1,x,44*,x,x,x,x,50*
COc1ccccc1C(=O)NCCC(=O)NCC(c1ccco1)N1CCCC1 (centres undefined),x,13,0,x,-3,0,x
CN(C(=O)CN1C(=O)S/C(=C\c2ccccc2)C1=O)C1CCS(=O)(=O)C1 (centres undefined),1,14,-2,9,-3,-11,x
